Compound activity from PubChem.
ELG1 repair inh: qHTS screen for small molecules that inhibit ELG1-dependent DNA repair in human embryonic kidney (HEK293T) cells expressing luciferase-tagged ELG1. HEK293T ELG1-luciferase reporter, luminescence, 16 h; DNA damage induced by 5-fluorouridine. Potency, µM (highest dose often 46.1 µM), usual class: inhibitors. 330,000 compounds, 2.3% hits; further: nearly all actives have a fitted effect of over 55% in size
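Cells (2,000 per well) received 5-fluorouridine plus test compound or DMSO and were incubated 16 hr at 37 °C, 5% CO2. Luciferase activity was read by luminescence 30 min after ONE-Glo addition; signal suppression marked inhibition of damage-induced ELG1 function.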
TRPV1 agonist: HTS Assay for Compounds that Act as Agonists of the Vanilloid Receptor 1. Transient receptor potential cation channel subfamily V member 1 (Homo sapiens), Q8NER1. TRPV1-expressing cells, Fluo-8 calcium influx, agonist mode. activation, % at 8.33 µM. 320,000 compounds, 0.19% hits. AID 540275, 2011; in the data active means activation above about 80%; inconclusive means between about 30% and that limit
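TRPV1-expressing cells were cultured overnight at 35.5C and loaded with Fluo-8 calcium dye for 40 to 90 min at room temperature. After a 10 s baseline, compound was added and calcium influx was read kinetically for 3 min (ex 480/em 520 nm).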
Giardia kill: Small Molecules that selectively kill Giardia lamblia: qHTS; Giardia lamblia trophozoite viability; activity change, % at 7.66 µM, hits read low; 340,000 compounds, 0.15% hits; AID 540267, 2011; in the data active means activity change below about -80%; inconclusive means between about -30% and that limit;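 further: parasites exposed to compound for two days anaerobically before the ATP read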
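Compounds were tested on trophozoites seeded at 100 cells/well and held 48 hrs at 37 deg C anaerobically. An ATP-based luminescent kit measured the remaining live cells.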
FUS suppressor: qHTS for Suppressors of FUS Proteinopathy: Primary screen using FUS-linked yeast assay; 390,000 compounds, 0.24% hits; AID 1347120, 2019; Potency, µM (titrated, usually from 76.6 µM), most hits filed as activators; S. cerevisiae FUS-expressing, growth rescue, OD600, 24 h; further: nearly all actives have a fitted effect of over 55% in size
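Quantitative HTS measuring growth restoration of FUS-toxic yeast. Galactose-induced cells (OD 0.005) were exposed 24hr at 30C to compounds at several concentrations, then absorbance at 600 nm was recorded.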
TRPV1 PAM: HTS Assay for Compounds that Act as Potentiators of the Vanilloid Receptor 1; Transient receptor potential cation channel subfamily V member 1 (Homo sapiens), Q8NER1; potentiation, % at 8.33 µM; 320,000 compounds, 0.02% hits; TRPV1-expressing cells, Fluo-8 calcium influx, capsaicin EC20 potentiation; in the data active means potentiation above about 80%; inconclusive means between about 30% and that limit
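Fluo-8 calcium influx in TRPV1-expressing cells, kinetic read (ex 480/em 520 nm). Compound added and read 3 min for agonist activity, followed by capsaicin at EC20 final and 2 min further read for enhancement.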
ELG1 FLuc counter: qHTS screen for small molecules that inhibit ELG1-dependent DNA repair: Hit Confirmation in Cell-Based Luciferin Assay; AID 624247, 2012; Potency, µM (doses to about 46.1 µM), most hits filed as inhibitors; cell-free firefly luciferase luminescence counter-screen, ViewLux; 350 compounds, 3% hits; shares compounds with ELG1 repair inh
ELG1 Luc conf: HTS assay for small molecules that inhibit ELG1-dependent DNA repair in human embryonic kidney (HEK293T) cells expressing luciferase-tagged ELG1: Hit Confirmation. Potency, µM (top dose mostly 46.1 µM), most hits filed as inhibitors. 670 compounds, 68% hits. shares compounds with ELG1 repair inh. HEK293T ELG1-luciferase levels, luminescence; cells co-treated with 5-fluorouridine. AID 624248, 2012; further: nearly all actives have a fitted effect of over 55% in size
Target sequence (Q96QE3 whole entry, looked up): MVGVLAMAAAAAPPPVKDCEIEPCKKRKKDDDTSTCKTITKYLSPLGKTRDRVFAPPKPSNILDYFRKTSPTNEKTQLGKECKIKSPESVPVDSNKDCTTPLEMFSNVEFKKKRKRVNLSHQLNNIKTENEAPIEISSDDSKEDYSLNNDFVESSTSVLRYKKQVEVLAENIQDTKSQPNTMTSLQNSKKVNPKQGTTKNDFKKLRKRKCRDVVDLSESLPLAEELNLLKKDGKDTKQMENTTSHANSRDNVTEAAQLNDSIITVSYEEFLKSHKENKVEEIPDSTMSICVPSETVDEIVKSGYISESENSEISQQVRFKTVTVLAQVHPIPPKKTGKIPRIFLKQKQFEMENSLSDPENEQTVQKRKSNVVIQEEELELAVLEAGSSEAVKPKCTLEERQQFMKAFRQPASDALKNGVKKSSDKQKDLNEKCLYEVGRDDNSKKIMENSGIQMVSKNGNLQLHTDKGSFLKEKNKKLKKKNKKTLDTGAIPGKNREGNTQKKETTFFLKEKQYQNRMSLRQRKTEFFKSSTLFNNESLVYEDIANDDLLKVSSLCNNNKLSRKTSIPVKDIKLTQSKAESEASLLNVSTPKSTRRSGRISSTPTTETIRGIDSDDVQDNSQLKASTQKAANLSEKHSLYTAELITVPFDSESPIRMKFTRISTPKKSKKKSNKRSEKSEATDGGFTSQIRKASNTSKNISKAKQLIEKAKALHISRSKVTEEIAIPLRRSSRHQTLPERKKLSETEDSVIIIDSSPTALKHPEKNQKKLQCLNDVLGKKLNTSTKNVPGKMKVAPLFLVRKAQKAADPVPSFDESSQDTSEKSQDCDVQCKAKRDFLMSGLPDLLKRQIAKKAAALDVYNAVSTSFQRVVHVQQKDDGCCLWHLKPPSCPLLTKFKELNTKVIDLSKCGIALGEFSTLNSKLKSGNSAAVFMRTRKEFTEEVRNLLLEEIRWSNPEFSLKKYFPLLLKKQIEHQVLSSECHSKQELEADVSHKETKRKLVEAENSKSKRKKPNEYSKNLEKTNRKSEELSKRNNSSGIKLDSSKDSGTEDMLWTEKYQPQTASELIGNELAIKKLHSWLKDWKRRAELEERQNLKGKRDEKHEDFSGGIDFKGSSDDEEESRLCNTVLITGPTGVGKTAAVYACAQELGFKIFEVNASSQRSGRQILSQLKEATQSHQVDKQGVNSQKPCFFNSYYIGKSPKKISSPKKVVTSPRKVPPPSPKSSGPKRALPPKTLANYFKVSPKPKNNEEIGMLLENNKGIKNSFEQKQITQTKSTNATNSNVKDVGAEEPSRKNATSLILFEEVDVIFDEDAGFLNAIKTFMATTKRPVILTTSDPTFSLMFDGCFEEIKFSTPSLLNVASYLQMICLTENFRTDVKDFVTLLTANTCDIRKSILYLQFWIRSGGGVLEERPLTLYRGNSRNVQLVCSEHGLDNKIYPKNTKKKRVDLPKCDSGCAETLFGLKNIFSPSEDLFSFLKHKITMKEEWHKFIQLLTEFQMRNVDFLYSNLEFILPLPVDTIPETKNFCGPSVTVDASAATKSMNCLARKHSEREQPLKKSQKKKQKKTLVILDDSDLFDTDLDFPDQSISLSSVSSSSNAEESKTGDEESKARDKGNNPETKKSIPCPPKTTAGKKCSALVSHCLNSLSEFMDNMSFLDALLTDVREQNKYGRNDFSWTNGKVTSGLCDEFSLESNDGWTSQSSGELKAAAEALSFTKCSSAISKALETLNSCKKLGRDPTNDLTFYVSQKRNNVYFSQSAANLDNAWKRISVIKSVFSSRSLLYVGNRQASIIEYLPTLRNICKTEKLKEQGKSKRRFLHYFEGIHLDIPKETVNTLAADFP
ELG1-Luc MMS: MMS-stimulated human ELG1 repair inhibition, confirmed | 670 compounds, 53% hits | Potency, µM (titrated, usually from 46.1 µM), actives largely listed as inhibitors | AID 624249 | shares compounds with ELG1 repair inh | HEK293T luciferase-tagged ELG1 level, MMS stimulated; further: nearly all actives have a fitted effect of over 60% in size
ELG1 5FU viab: qHTS screen for small molecules that inhibit ELG1-dependent DNA repair: Hit Confirmation with 5FU Viability | shares compounds with ELG1 repair inh | cell viability with 5-FU, ELG1-dependent repair | Potency, µM (series often up to 46.1 µM), hits mostly cytotoxic | 670 tested, under 10 active | AID 624250, 2012;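 further: ELG1-luc HEK293T cells cotreated with 5-fluorouridine at 10 µM final; viability measured 16 h after compound addition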
ELG1 MMS cell: qHTS screen for small molecules that inhibit ELG1-dependent DNA repair: Hit Confirmation with MMS Viability; shares compounds with ELG1 repair inh; Cell viability with MMS, ELG1-dependent DNA repair; Potency, µM (titrated, usually from 46.1 µM), most hits filed as cytotoxic; 670 compounds, 33% hits; AID 624251, 2012;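 further: ELG1-luc HEK293T cells co-treated with 10 µM MMS; viability read 16 h after compound addition; nearly all actives have a fitted effect of over 60% in size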
ELG1 unstim viab: qHTS screen for small molecules that inhibit ELG1-dependent DNA repair: Hit Confirmation with Unstimulated Viability Assay; cell viability counter-screen, unstimulated, luminescence; Potency, µM (series often up to 45.9 µM), usual class: cytotoxic; shares compounds with ELG1 repair inh; 900 compounds, 8% hits; AID 624252, 2012;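 further: compound exposure lasted 16 hours before reading; nearly all actives have a fitted effect of over 55% in size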
FLuc enzyme: qHTS screen for small molecules that inhibit ELG1-dependent DNA repair: Hit Confirmation in Biochemical Luciferin Assay; 350 compounds, 10% hits; shares compounds with ELG1 repair inh; Potency, µM (top dose mostly 57.5 µM), actives largely listed as inhibitors; AID 624253, 2012; purified firefly luciferase, luminescence counter-screen
Numbers stand for hits; . = inactive; ? = inconclusive; / = not tested or not shown. An excerpt weighted towards active compounds, which were near 2.3% of everything screened. Unless noted, the call rests on the fitted dose curve; in most records, active means well fitted curve in the direction sought with a large enough effect; inconclusive means small, poorly fitted or top-dose-only effect, or another doubt; inactive means no such curve, though single readings can be large; an effect the other way counts as inactive or inconclusive.

SMILES	ELG1 repair inh	TRPV1 agonist	Giardia kill	FUS suppressor	TRPV1 PAM	ELG1 Luc conf	ELG1-Luc MMS	ELG1 5FU viab	ELG1 MMS cell	ELG1 unstim viab	others
CCOC(=O)c1c(/N=C/N(C)C)sc(/C=N/Nc2ccccc2)c1-c1ccccc1	.	.	.	.	.	/	/	/	/	/
Cc1cccn2c(CNCC3(c4ccccc4)CCCC3)c(C(=O)N3CCOCC3)nc12	2.91µM	.	.	.	.	?	12.5µM	.	25µM	?
Cc1c(C)c2ccc(OCC(=O)N3CCN(C(=O)C4COc5ccccc5O4)CC3)cc2oc1=O (stereo not drawn)	1.83µM	.	.	.	?	3.97µM	.	?	.	?
CCCCSCCCNC(=O)c1c[nH]c2ccc(S(=O)(=O)Nc3cccc(OC)c3)cc2c1=O	/	/	/	.	/	/	/	/	/	/
O=C(C1CCN(S(=O)(=O)N2CCOCC2)CC1)N1CCN(c2ccccc2F)CC1	.	.	.	.	.	/	/	/	/	/
Cc1cc(NNC(=O)Nc2cccc(Cl)c2)nc2c1c(C)nn2C	0.731µM	.	/	/	.	?	0.792µM	.	0.997µM	.	ELG1 FLuc counter=.;FLuc enzyme=.
COc1ccc(Nc2nc(-c3ccncc3)nc3ccccc23)cc1	2.91µM	.	.	.	.	5µM	?	?	.	?	ELG1 FLuc counter=.;FLuc enzyme=.
CCCC/C=C/[C@H](c1ccccc1)[C@H](CO)Cc1ccccc1	/	/	.	/	/	/	/	/	/	/
COc1ccc(-c2nc(-c3cccnc3)no2)cc1	?	.	.	.	.	/	/	/	/	.
CCn1c(SCC(=O)N2CC(C)OC(C)C2)nc2c([nH]c3ccccc32)c1=O (stereo not drawn)	3.26µM	.	.	.	.	9.96µM	.	?	.	.
Cc1nc(NC(=O)c2c(-c3ccccc3Cl)noc2C)sc1C	2.91µM	.	.	.	.	?	0.499µM	?	.	.
Cc1ccc(NC(=O)c2ccc3c(c2)C(=O)N(CC2CCCO2)C3=O)cc1C (stereo not drawn)	.	.	.	.	.	/	/	/	/	/
CCCc1cc(=O)oc2cc(OCC(=O)N3CCN(C(=O)C4COc5ccccc5O4)CC3)ccc12 (stereo not drawn)	3.66µM	.	.	.	.	3.15µM	?	?	.	?
COc1ccc(OC[C@@H](O)CNC(=O)c2cccc3c2C(=O)c2ccc(-c4ccc(F)cc4OCc4ccccc4)cc2S3(=O)=O)cc1	2.31µM	/	.	?	/	3.15µM	.	?	?	.
CCC(=O)Nc1cc(OC)c(NC(=O)c2ccccc2)cc1OC	.	.	.	.	.	/	/	/	/	/
CCOc1ccc(-n2cc(C(=O)Nc3cccc(OC)c3)c3cc(OC)c(OC)cc3c2=O)cc1	?	.	.	?	.	11.2µM	25µM	?	.	.	ELG1 FLuc counter=.;FLuc enzyme=.
CC(C)(C)OC(=O)C[C@@H]1C/C=C\C[C@@H](CC(=O)N[C@H](CO)Cc2ccccc2)C(=O)N2CCC[C@H]2COC1=O	2.91µM	/	.	.	/	?	?	.	.	?
COc1ccc(/C=C/c2onc(C)c2S(=O)(=O)N2CCC(C(=O)N3CCCCCC3)CC2)cc1	2.59µM	.	.	.	.	3.15µM	15.8µM	?	.	.
COc1ccc2ncn(-c3ccccc3)c2c1	2.31µM	.	.	.	.	?	?	.	?	.
COc1cccc2c1C(=O)/C(=C\c1ccc(N(C)C)cc1)C2	/	/	/	/	/	/	/	/	/	?
COc1cccc(CNc2ncnc3cc(OC)c(OC)cc23)c1	?	.	.	.	.	/	/	/	/	/
COc1cc2c(cc1OC)CN(C(=O)c1nn(Cc3ccccc3)c(=O)c3ccccc13)CC2	2.59µM	.	.	/	.	1.12µM	?	?	?	?
Cc1nnc(NC(=O)c2ccc(S(=O)(=O)N(C)c3ccccc3)cc2)s1	.	.	.	/	.	/	/	/	/	/
O=C(Cn1cnc2ccccc21)Nc1ccc(SC(F)F)cc1	2.06µM	.	.	.	.	.	1.58µM	.	1.77µM	?
Cc1cc(=O)oc2cc(OCC(=O)N3CCN(C(=O)C4COc5ccccc5O4)CC3)ccc12 (stereo not drawn)	1.16µM	.	?	.	.	2.23µM	?	?	?	.
CC(=O)N1CCN(C(=O)c2ccc3c(c2)OCO3)CC1	.	/	.	.	/	/	/	/	/	/
O=C(NC1(C(F)(F)F)C(=O)Nc2c1c(=O)[nH]c(=O)n2-c1ccccc1)c1ccccc1 (stereo not drawn)	/	/	/	.	/	/	/	/	/	/
COc1ccc(CNc2ncnc3sccc23)cc1	1.83µM	.	.	.	.	?	2.81µM	.	2.81µM	?
Cc1cccc(N2C(=O)CSC23C(=O)N(Cc2cccc(C(F)(F)F)c2)c2ccccc23)c1 (stereo not drawn)	/	/	/	.	/	/	/	/	/	/
